Reference: PubChem BioAssay AID1745848 (National Center for Advancing Translational Sciences (NCATS), 2022)
The campaign covered roughly 2,100 compounds. About 940 (45%) were called active. Inconclusive results (about 48%) are left out. Calls follow the shape of the dose curve; as a rule, active = well fitted inhibition curve with a large enough effect; inconclusive = small, poorly fitted or top-dose-only effect; inactive = no such curve, though single readings can be large or run the other way. The set was probably picked from earlier hits. This is one part of the list.

assay: Confirmatory qHTS for Inhibitors of ATXN expression; conditions: ATXN2-luciferase reporter cells, luminescence, 24 h; series mostly up to 11.5 µM; also: nearly all actives have a fitted effect of over 65% in size
In short: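 Cells carrying ATXN2-luciferase reporter exposed 24 h at 37 C to compound. Viability then read by CellTiter-Fluor (25 uM GF-AFC, 30 min), followed by SteadyGlo luminescence; medium-only wells set 100% inhibition.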
Potency is read from the fitted curve at half-maximal effect.

Row | Structure (SMILES) | Potency
1 | Cc1nn(-c2ccccc2)c2nc(-c3cccs3)cc(C(=O)NN)c12 | 14.1 µM (active)
2 | COCCNc1nc(-c2cc(C)n(CCc3ccc(OC)cc3)c2C)cs1 | inactive
3 | Oc1c(CN2CCOCC2)cc(COCc2ccccc2)c2cccnc12 | 3.16 µM (active)
4 | Cc1c(N/N=C(\C#N)C(=O)c2ccccc2)c(=O)n(-c2ccccc2)n1C | 2.51 µM (active)
5 | Cc1cc(=O)oc2c1c(C)nn2-c1cccc(Cl)c1 | inactive
6 | CC1=C(CC[C@@H](C)CO)OC2CC3C4CCC5CC(O)CCC5(C)C4CC(=O)C3(C)C12 (stereo not given in full) | 3.16 µM (active)
7 | Cc1cc(C(=O)N/N=C/c2cc(Br)ccc2OC(=O)c2ccccc2Cl)n[nH]1 | 3.98 µM (active)
8 | CCC(=O)NC(c1ccc(OC)c(OC)c1)c1cc(Cl)c2cccnc2c1O (stereo not given) | 2.82 µM (active)
9 | Cc1noc2ncnc(N3CCN(c4cccc(Cl)c4)CC3)c12 | 11.2 µM (active)
10 | COc1ccc(/C=C2\SC(=S)N(CCCC(=O)NNC(=O)c3ccccc3O)C2=O)cc1 | 3.98 µM (active)
11 | Cc1ccc(C)c(S(=O)(=O)N2CCN(c3ncnc4sccc34)CC2)c1 | 0.631 µM (active)
12 | COc1ccc(C(=O)c2sc(Nc3ccccc3)nc2N)cc1OC | 28.2 µM (active)
13 | Cc1[nH]n2c(=O)cc(C(C)(C)C)nc2c1-c1ccccc1 | 7.08 µM (active)
14 | Cc1cc(Cl)c(C(=O)Nc2cccc(C(F)(F)F)c2)c(C)n1 | 11.2 µM (active)
15 | Cc1ccc(S(=O)(=O)Nc2cccc3cccnc23)cc1 | 8.91 µM (active)
16 | O=C(/C=C/c1ccco1)Oc1cc(Br)cc(/C=N/NC(=O)c2ccccc2O)c1 | 0.447 µM (active)
17 | CN(C)CCNC(=O)c1cccc2[nH]c(-c3ccncc3)nc12 | 2.82 µM (active)
18 | COc1ccc(N(C(=O)c2snc(C(N)=O)c2N)C(C(=O)NCc2ccc(F)cc2)c2ccc(O)cc2)cc1 (stereo not given) | inactive
19 | CC(C)[C@@H]1CC[C@@H](C)C[C@H]1OC(=O)C[n+]1cc(-c2ccc(Cl)cc2)n2c1CCCCC2 | 15.8 µM (active)
20 | CCN(CC)c1ccc(/C=C/c2cccc[n+]2C)c(OC)c1 | 2.51 µM (active)

Row | Structure (SMILES) | Potency
21 | COC(=O)c1ccc(/C=C2/SC(=S)N(CCCC(=O)Nc3ccccn3)C2=O)cc1 | 14.1 µM (active)
22 | CC[C@]12c3[nH]c4ccc(Cl)cc4c3CCN1C(=O)[C@@H](CC(=O)NCC13CC4CC(CC(C4)C1)C3)C[C@@H]2C(=O)N1CCN(C(=O)c2ccco2)CC1 | 3.55 µM (active)
23 | CCOC(=O)c1c(NC(=O)COC(=O)c2ccccc2NC)sc(C(=O)N(C)C)c1C | inactive
24 | Cc1cc(C)cc(C(=O)NC(=S)Nc2ccc(-c3cc4ccccc4oc3=O)cc2)c1 | 4.47 µM (active)
25 | COc1cccc2c1C(=O)c1c(O)c3c(c(O)c1C2=O)C[C@](O)(C(C)=O)C[C@H]3O[C@@H]1C[C@@H](N)[C@@H](O)[C@@H](C)O1 | 0.282 µM (active)
26 | Cc1cnc(C(=O)NNC(=O)c2ccc(Br)cc2)cn1 | 25.1 µM (active)
27 | O=C(CSc1n[nH]c(-c2ccccn2)n1)Nc1ccccc1 | 15.8 µM (active)
28 | COc1cccc(C(=O)Nc2nc(-c3ccc(S(=O)(=O)N4CCOCC4)cc3)cs2)c1 | 1.58 µM (active)
29 | Cc1ccc(Cl)cc1-c1ccc(C=Nc2ccc(N3CCOCC3)cc2)o1 | 12.6 µM (active)
30 | COc1cccc(/C=N/Nc2ncc(C(F)(F)F)cc2Cl)c1O | 1.58 µM (active)
31 | Cc1cc(C2=NNC(=NC3CC3)SC2)c(C)n1-c1ccccc1F | 0.126 µM (active)
32 | NS(=O)(=O)c1ccc(Sc2nc3ccccc3s2)c([N+](=O)[O-])c1 | 2.24 µM (active)
33 | S=C(Nc1ccccc1)Nc1ccc(OCc2ccc(Cl)cc2Cl)cc1 | 2.51 µM (active)
34 | O=[N+]([O-])c1ccc(/C=N/N=C/c2ccc([N+](=O)[O-])o2)o1 | 6.31 µM (active)
35 | Cc1ccc(NC(=O)/C=C/c2ccc([N+](=O)[O-])s2)c(C)c1 | 1.41 µM (active)
36 | O=C(/C=C\c1ccco1)Nc1nc(-c2ccc3ccccc3c2)cs1 | inactive
37 | O=C(Nc1c(Cl)cccc1Cl)Oc1cccc2cccnc12 | 10 µM (active)
38 | CCCC(=O)NC(c1ccco1)c1cc(Cl)c2cccnc2c1O (stereo not given) | 11.2 µM (active)
39 | C=CCN(C(=O)CSc1nc2c(sc3ccccc32)c(=O)n1CCN(CC)CC)c1ccccc1 | 28.2 µM (active)
40 | C/C(=N\NC(=O)c1ccc(Cl)c(Cl)c1)c1ccccn1 | 0.178 µM (active)

Row | Structure (SMILES) | Potency
41 | Cn1c(CCc2nc3ccccc3[nH]2)nnc1SCC#N | inactive
42 | CC(C)(CO)NCc1c(OCc2ccc(Cl)cc2)ccc2ccccc12 | 14.1 µM (active)
43 | CCc1cc(C)cc(OCCNC(=O)c2cncc(Br)c2)c1 | 25.1 µM (active)
44 | CCOC(=O)c1c(CSc2nc(C)cc(C)c2C#N)n(C)c2cc(Br)c(OC(C)=O)cc12 | inactive
45 | CCCC(=O)NC(c1ccc(OC)cc1)c1ccc2cccnc2c1O (stereo not given) | 2.24 µM (active)
46 | N#Cc1c(N)n(C2OC(CO)C(O)C2O)c2ncnc(N)c12 (stereo not given) | 0.398 µM (active)
47 | CC1(C)Cc2ccccc2C(NNC(=O)c2ccccn2)=N1 | 15.8 µM (active)
48 | CCN1CCN(C(c2ccc(C(F)(F)F)cc2)c2ccc3cccnc3c2O)CC1 (stereo not given) | 3.55 µM (active)
49 | Cc1ccc(C)c(NC(=O)CSc2n[nH]c(-c3ccccn3)n2)c1 | 22.4 µM (active)
50 | COc1ccc(Cc2[nH]n3c(=O)cc(C(C)C)nc3c2-c2ccccc2)cc1 | 8.91 µM (active)
51 | Cc1c(C(=O)N2CCN(c3ccc(F)cc3)CC2)sc2ncnc(N3CCN(c4ccccn4)CC3)c12 | 2.82 µM (active)
52 | O=[N+]([O-])c1cc(O)c2ncccc2c1 | 3.16 µM (active)
53 | CCCCC(=O)NC(c1ccccc1Cl)c1ccc2cccnc2c1O (stereo not given) | 2 µM (active)
54 | CC(C)CCn1c(N)c(S(=O)(=O)c2cccs2)c2nc3ccccc3nc21 | 3.16 µM (active)
55 | O=C(NC1=CC(=O)c2ccccc2C1=O)c1ccccc1 | 14.1 µM (active)
56 | NC(COCc1ccccc1)c1csc(Nc2ccc(C(F)(F)F)cn2)n1 (stereo not given) | 31.6 µM (active)
57 | CCN(CC)CCNC(=O)c1ccc(NC(=O)Cc2cccc3ccccc23)cc1 | 3.98 µM (active)
58 | O=C(CNC(=O)c1ccc(F)cc1)N/N=C/c1cc(Br)ccc1OC(=O)/C=C/c1ccco1 | 15.8 µM (active)
59 | COc1ccc(O)c(/C=N/NC(=O)CSc2nnc(C)n2-c2ccccc2)c1 | 2.82 µM (active)
60 | CCn1c2ccccc2c2cc(NC(=O)COC(=O)c3cc(S(=O)(=O)N4CCCCC4)ccc3Cl)ccc21 | 1.58 µM (active)
